hDAT+cocaine: modulates human dopamine transporter uptake under cocaine; 1.3% of 110,000 active; LLC-PK1 hDAT cells, [14C]-dopamine uptake with cocaine IC80; actives deviate in either direction; AID 449768; B-score at 10 µM;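 active = Z score or B-score, a plate-position-corrected score, falls beyond the plate's 99.7% confidence bounds, in either direction; inactive = both scores lie inside the 99.7% bounds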;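 note: scored against the spread of the other compound wells on the same plate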
CYP2C19 inhib: inhibitors of human CYP2C19 | P33261 | CYP2C19 Supersomes, luciferin-H EGE luminescence, 30 min | inhibition, % at 5 µM | 21% of 96,000 active;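 active = CYP2C19 inhibition above a set limit at 5 µM in the primary screen, cut at about 50% in these data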;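 note: plate controls were negative control wells for no effect and 2.5 mM tranylcypromine positive control for full effect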
CYP2C19 activ: increases human CYP2C19 enzyme activity; recombinant CYP2C19, luciferin-H EGE luminescence; hits give high values; 0 = fully inhibited enzyme, 1 = untreated enzyme; 96,000 tested, under 10 active; P33261; activation factor at 5 µM;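 active = activation factor of at least 2 at 5 µM in the primary screen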;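 note: 0 = wells with 2.5 mM tranylcypromine and 1 = vehicle-only wells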
D1 allo mod: allosteric modulators of human D1 dopamine receptor. B-score at 10 µM. 5.9% of 58,000 active. HEK293 D1, CRE-luciferase, dopamine EC30 potentiation; actives deviate in either direction. P21728;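 active = luminescence count or its row- and column-corrected plate score outside the 99.7% band of the plate's sample wells, on either side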
Target sequence (P21728 whole entry, looked up): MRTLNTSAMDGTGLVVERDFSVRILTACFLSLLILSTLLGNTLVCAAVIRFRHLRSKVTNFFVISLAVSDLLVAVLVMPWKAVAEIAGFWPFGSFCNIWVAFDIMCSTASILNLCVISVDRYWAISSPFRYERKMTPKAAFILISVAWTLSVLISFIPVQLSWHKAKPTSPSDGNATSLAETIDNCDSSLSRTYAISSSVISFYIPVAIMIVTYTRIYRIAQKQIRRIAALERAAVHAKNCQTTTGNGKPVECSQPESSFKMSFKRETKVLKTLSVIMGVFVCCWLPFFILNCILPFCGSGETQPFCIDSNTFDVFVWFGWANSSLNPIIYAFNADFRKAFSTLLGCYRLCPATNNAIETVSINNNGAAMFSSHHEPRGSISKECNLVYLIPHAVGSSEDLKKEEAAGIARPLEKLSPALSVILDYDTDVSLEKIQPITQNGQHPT
CYP2C9 inhib: inhibitors of human CYP2C9; CYP2C9 Supersomes, luciferin-H conversion, luminescence; AID 777; 20% of 96,000 active; P11712; inhibition, % at 5 µM;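 active = blocking of liver enzyme CYP2C9 beyond about 50% at 5 µM, limit read from the data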
CYP2C9 act: activators of human CYP2C9 | 1.4% of 96,000 active | recombinant CYP2C9, luciferin-H conversion, luminescence; hits give high values; factor 1 = untreated enzyme, 0 = blocked | P11712 | activation factor at 5 µM;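 active = activation factor of 2 or more for CYP2C9 at a 5 µM dose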;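 note: 0 = sulfaphenazole-blocked wells and 1 = vehicle-only wells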
* hit, by the source's call; . = no result shown. Most compounds without a hit are left out; they make up all but 28% or so of the library.

SMILES	hDAT+cocaine	CYP2C19 inhib	CYP2C19 activ	D1 allo mod	CYP2C9 inhib	CYP2C9 act
O=C1CN=C(Nc2cccc(C(F)(F)F)c2)N1C1CCCC1	0.12	72*	0.3	2.6	82*	0.2
Cc1ncc(CC(=O)n2cc(C(=O)c3cc(F)ccc3O)cn2)s1	-0.53	-9	1.1	.	6	0.9
C=CCSC(=C(C#N)C#N)c1cc2c([nH]1)CCCC2	-0.051	42	0.6	.	63*	0.4
CCCc1nc2cc(CC(=O)OC)ccc2o1	-0.95	20	0.8	.	1	1
CCC(C)OC(=O)C1=C(C)NC(=O)NC1c1ccc(F)cc1 (stereo not drawn)	-0.8	95*	0	-0.9	39	0.6
O=c1c2ccccc2nc2n1CCN2Cc1ccc(Cl)cc1	-0.21	74*	0.3	-2.6	67*	0.3
COc1ccc(Oc2cn[nH]c2-c2ccc(O)cc2O)cc1	0.83	100*	0	.	99*	0
COC(=O)c1ccc(C)c(NC(=O)Cc2coc3cc(OC)ccc23)c1	-0.57	95*	0	0.42	98*	0
CCOC(=O)c1cc2c(=O)n3ccccc3nc2n(Cc2ccccc2)c1=N	0.15	15	0.8	-0.68	19	0.8
COc1cccc(OCCSc2nc(N)cc(N)n2)c1	1.2	24	0.8	.	-28	1.3
Cc1ccc(SCC(=O)N2CCc3ccccc32)cc1	-0.5	.	.	.	.	.
CCOc1ccccc1N1CCN(C(=O)c2c(C)noc2C)CC1	-0.51	10	0.9	0.25	3	1
COc1ccc(-c2nnnn2CCc2ccccc2)cc1	0.46	98*	0	1.5	71*	0.3
CN1OC(COC(=O)c2ccccc2)CC1c1ccccc1 (stereo not drawn)	-0.15	50	0.5	.	-26	1.3
CC1(C)NC(=O)N(CC(O)CN(Cc2ccccc2)Cc2ccccc2)C1=O (stereo not drawn)	1	85*	0.2	-0.46	28	0.7
COC(=O)c1cc(S(=O)(=O)n2nc(C)cc2C)c(Cl)cc1Cl	-0.98	-5	1	-0.069	-15	1.1
CCOC(=O)NC(Nc1ncccn1)(C(F)(F)F)C(F)(F)F	-0.46	-4	1	-0.28	-1	1
CC(=O)c1nn(-c2cccc(Br)c2)cc1C(=O)c1ccc(C)cc1	0.073	-4	1	.	61*	0.4
Oc1ccc(-c2cn3c(n2)SCC3)cc1O	-0.36	22	0.8	.	37	0.6
COc1ccc(NC(=O)Nc2ccccc2C(=O)N2CCCC2)cc1	-0.25	33	0.7	-0.079	16	0.8
CCC(=O)Nc1ccc(S(=O)(=O)NCCc2ccccc2)cc1	-0.17	75*	0.2	.	35	0.6
CC(C)c1cc(C(=O)Nc2cc(Cl)ccc2O)no1	0.033	14	0.9	0.32	50*	0.5
CSc1cccc(NC(=O)/C=C/c2ccccc2)c1	0.042	55*	0.4	.	-91	1.9
CCSc1nnc(NC(=O)c2ccco2)s1	-0.49	4	1	-0.31	29	0.7
COc1ccc(C2=NOC3(CC(=O)N(c4ccc(C)cc4)C3=O)C2)c(OC)c1 (stereo not drawn)	0.57	-6	1.1	0.16	2	1
SMILES	hDAT+cocaine	CYP2C19 inhib	CYP2C19 activ	D1 allo mod	CYP2C9 inhib	CYP2C9 act
CCNc1ccccc(C(=O)/C=C/c2ccc3c(c2)OCO3)c1=O	0.38	85*	0.1	.	37	0.6
N#Cc1nc(COc2ccc(F)cc2)oc1NCCCn1ccnc1	-1.1	96*	0	-0.11	88*	0.1
CCOc1ccc(NC(=O)Cn2nnc(-c3ccccc3NC(=O)CC)n2)cc1	0.12	100*	0	-2.2	89*	0.1
CCOc1ccc2nc(C)cc(Nc3ccc4c(c3)OCCO4)c2c1	0.11	34	0.7	.	12	0.9
Cc1ccc(CNC(=O)CS(=O)Cc2nc(-c3ccccc3C)oc2C)cc1 (stereo not drawn)	0.13	40	0.6	0.024	24	0.8
O=C(COc1ccc(CO)cc1)Nc1ccc(F)cc1	0.57	52*	0.5	-0.94	30	0.7
CCCCC(CC)C(=O)NCCc1ccc(S(N)(=O)=O)cc1 (stereo not drawn)	-1.9	9	0.9	0.093	59*	0.4
Cc1ccc(N=N/C(=C\O)C(=O)c2ccncc2)cc1	-0.081	95*	0	.	88*	0.1
COc1ccccc1NC(=O)CSc1nnc(-c2ccc(C)cc2)o1	-0.46	-1	1	.	-1	1
O=C(Cn1c(=O)oc2cc(S(=O)(=O)N3CCCC3)ccc21)N1CCN(c2ccccn2)CC1	-0.081	4	1	-0.53	37	0.6
COc1ccc(OC)c(-n2c(SCC(=O)NCc3ccco3)nnc2-c2c[nH]c3ccccc23)c1	-0.31	39	0.6	-1.5	66*	0.3
O=C(O)[C@@H](O)c1ccccc1	0.71	.	.	.	.	.
CCOc1ccc(NC(=O)c2cccc(OC(=S)N3CCC(C)CC3)c2)cc1	.	94*	0.1	.	74*	0.3
c1cncc(Nc2nc(-c3cccnc3)cs2)c1	0.3	72*	0.3	1.7	56*	0.4
N#CCCSCc1ccc(OCC(=O)O)cc1	0.54	-10	1.1	0.44	-35	1.3
CCOC(=O)c1[nH]c2ccc(Br)cc2c1NC(=O)CCN1CCN(C(=O)OCC)CC1	1.3	48	0.5	-0.022	76*	0.2
COC(=O)c1nn2c(C(F)(F)F)cc(-c3ccc(Br)o3)nc2c1Br	0.56	5	0.9	.	22	0.8
C/C(=N\NC(=O)C1CCCN(S(=O)(=O)c2ccccc2)C1)c1cccnc1 (stereo not drawn)	2.4*	44	0.6	.	10	0.9
CCC(Sc1nc(-c2ccccc2)cc(=O)[nH]1)C(=O)O (stereo not drawn)	-1.1	2	1	-0.37	-17	1.2
CCN(Cc1ccccc1)C(=O)COC(=O)c1n[nH]c2ccccc12	0.22	45	0.5	.	4	1
CCOC(=O)c1cccc(Nc2ncnc3ccccc23)c1	0.047	.	.	.	.	.
Cc1nc(-n2nnc3ccccc32)c2c3c(sc2n1)CCCC3	0.2	55*	0.5	.	59*	0.4
O=C(C1CCCN(Cc2cccs2)C1)N1CCCCCC1 (stereo not drawn)	1.2	0	1	0.21	-1	1
CCCn1nnnc1-c1ccc(Cl)cc1	-0.062	22	0.8	.	-1	1
COc1cccc(-c2nn3c(-c4ccccn4)nnc3s2)c1	0.043	52*	0.5	.	36	0.6
CCN(CC)S(=O)(=O)c1ccc2c(c1)nc(SC(C)C(N)=O)n2-c1ccc(OC)cc1 (stereo not drawn)	-0.18	62*	0.4	.	91*	0.1
COCCCNC(=O)c1cccc(OC)c1OC	-1.2	56*	0.4	-0.14	-8	1.1
